Compounds without any hit were thinned out: in the full panel of roughly 83,000, 20% have a hit.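 For each line, cells grew in 96-well plates with the test compound present at a single concentration for 48 hours.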 Unmarked numbers belong to inactive results. Active and inactive are the calls of the source. How the source made its calls: active means growth percent below 10; inactive means the rest.

In this experiment the test system is HL-60(TB) leukemia. The experiment can be described thus: NCI-60 one-dose screen, 48 h (100 = growth as untreated, 0 = no growth, -100 = all killed). The conditions noted are these: 10 µM unless noted.
Consider `CCC(=O)N1C/C(=C/c2ccc(Br)cc2)C(=O)/C(=C/c2ccc(Br)cc2)C1`, for which the growth is -26.2% (active).

For the compound `CCOC(=O)c1cc2c(n1C)-c1nc(NC(C)=O)sc1CCC2`, the growth is 102%.

As for `CCOC(=O)/C(=C\c1ccccc1Cl)P(=O)(OCC)OCC`, the growth is 10.8%.

Take `C/C(=C\CCc1ccsc1)CC/C=C(\C)CCCN1CCC(CO)CC1`: the growth was -49.9% (active).

On to `CCCCCCCC/C=C/CCCCCCCCC1=NCCN1CCO`, for which the growth is 8.59% (active).

Take `COc1ccc2c(c1)N(CCO)C1=C(C(=O)OC1)C2c1ccccc1` (stereo not given): the growth was -20% (active).

`O=C(CSc1nnc(-c2ccccc2)o1)Nc1ccc(C(=O)/C=C/c2ccccc2)cc1`: the growth was 71%.

On to `O=C(Nc1ccccc1O)c1ccc(CNC(=O)c2sccc2Nc2ccnc(C(F)(F)F)c2)cc1`, for which the growth was 25.2%.

`CCN(CC)S(=O)(=O)c1ccc(S(=O)(=O)N2CCC[C@@H](C(=O)N3CCN(C(=O)OC(C)(C)C)CC3)C2)cc1`: the growth was 70.5%.

Consider `Fc1cccc(-c2ccc3c(c2)C2(CCNCC2)CN3)c1`, for which the growth was 108%.

Consider `C=C1C(=O)O[C@H]2[C@H]1CC/C(COC(=O)c1cc3ccccc3s1)=C\CC[C@@]1(C)O[C@@H]21`, for which the growth is -33.8% (active).

With `COc1cc(C2C3=C(COC3=O)Nc3cc4c(cc32)OCO4)cc2c1OCO2` (stereo not given), the growth is -8.91% (active).

With `NC(=N\N=C/c1ccc(Cl)cc1Cl)/C(N)=N\N=C/c1ccc(Cl)cc1Cl`, the growth was 79.7%.

With `NC(=O)NC1(C(=O)O)CCCC1`, the growth was 97.1%.

For the compound `COc1cc(-c2nn(-c3cccc(NC(=O)CCN4CCN(c5ccccc5)CC4)c3)cc2-c2ccncc2)ccc1Cl`, the growth was 13%.

On to `c1ccc2[nH]c(Cc3nc4ccccc4[nH]3)nc2c1`, for which the growth is 75.6%.

For the compound `O=c1[nH]c(-c2ccccn2)nc2sc3c(c12)CCCCCC3`, the growth is 10.9%.

For `CC(=O)C[n+]1ccccc1Sc1ccc(Cl)cc1`, the growth was 28.4%.

For `CC(C)c1ccc(S(=O)(=O)NC(=O)NC2CCCC2)cc1`, the growth was 90.8%.

As to `COC(=O)C1Cc2ccccc2CN1C(=O)c1ccc2c(c1)Cc1ccccc1-2` (stereo not given), the growth was 13.4% [50 µM].

With `O=C1Nc2ccccc2SC1C1SC(=S)N(Cc2ccccc2)C1=O` (stereo not given), the growth is 0.669% (active).

As to `O=c1nc(Nc2nc3ccccc3s2)[nH]c(=O)c2ccccc12`, the growth is 94.4%.

For `CC(C)(C)c1nc(-c2ccc(O)c(O)c2)cs1`, the growth was -5.29% (active).

As for `CC1(C)C(N)=Nc2cc(OCCCN3Cc4ccc(OCCc5cn(CC(=O)N6CCC(CCN7CCCC7)CC6)nn5)cc4C3)c(OCC3CC3)cc21`, the growth was 97.3%.

For `Cc1ccc(C(=O)Nc2cccc(C#Cc3cccc4[nH]nc(N)c34)c2)cc1C(F)(F)F`, the growth is 19.2%.

For `CCN(CC)CCCCNc1ccc(NCCCCN(CC)CC)c2c1C(=O)c1ccccc1C2=O`, the growth is 70%.

On to `CC(=O)CS(C)(=O)=O`, for which the growth was 100%.

`C[n+]1c2ccccc2nc2ccccc21`: the growth is 13.3%.

For `C[C@H]1C=C(C[C@@H](O)CC#CC#CCCCCC[C@@H](O)[C@H]2CCC(=O)O2)C(=O)O1`, the growth was 99.1%.

`COc1ccc(C2=C/C(=C\c3ccccc3O)C(=O)N2Cc2ccccc2)cc1`: the growth is 40.9%.

In the case of `COc1cc2c3c(n(C)c(=O)c2cc1OC)-c1cc2c(cc1C3=O)OCO2`, the growth was 73.6%.

On to `CCOc1cc(C2C(Cl)C(=O)N2n2cnnc2)ccc1O` (stereo not given), for which the growth was 101%.

With `CCCCN(CCCC)c1cc(C(=O)CCCCCN)c2ccccc2n1`, the growth is -67.9% (active).

In the case of `CC(=O)[C@@H]1CC[C@]2(CO)CC[C@]3(C)[C@H](CC[C@@H]4[C@@]5(C)CCCNC(C)(C)[C@@H]5CC[C@]43C)[C@@H]12`, the growth was 136%.

Consider `Nc1nc(-c2cc3c(cc2Cl)NC(=O)/C3=C/c2ccc(Cl)cc2)cs1`, for which the growth was -11.7% (active).

On to `COc1cc(C(C)n2cc(-c3ccccc3)nn2)ccc1OC1CCCC1` (stereo not given), for which the growth was 53.1%.

For `COc1cc2c(cc1OCCCCN1CCN(CC(=O)Nc3ccc(Cl)cc3C(=O)c3ccccc3Cl)CC1)N=CC1CCCN1C2=O` (stereo not given), the growth was -72.1% (active).

Consider `CC1=C2[C@@H](CC1)[C@]1(C)O[C@@](C3CC3)(C[C@H]1OC(=O)CO)[C@H]2OC(=O)/C=C/c1ccccc1`, for which the growth is 92.6%.

As for `COc1ccc(-c2nc(N3CCN(C(=O)C4CCCCC4)CC3)c3c4c(sc3n2)CCCC4)cc1`, the growth was 39%.

Turning to `CCCCC1=C(P(=O)(O)O)N[C@H](C(=O)O)CS1`, the growth was 103%.

For the origin of these results see PubChem BioAssay (NCI).
